Screening data from PubChem BioAssay.
Polio RdRp inh = poliovirus RNA polymerase inhibition | P03300 | poliovirus polymerase elongation, fluorescence polarization; stronger effect = lower value | % elongation, % (compound at 16.7 µg/mL) | hit rate 0.66% among 150,000 | AID 588519; in the data active = % elongation below about 90%
MbtI inh = blocks the Mycobacterium tuberculosis siderophore enzyme MbtI | hit rate 0.89% among 100,000 | AID 493033 | purified MbtI enzyme, fluorescence intensity read-out | inhibition, % (no concentration beside the values); in the data active = inhibition mostly above about 56%, no sharp cut-off; inactive = mostly below about 77%
Target sequence (P9WFX0 whole entry, looked up): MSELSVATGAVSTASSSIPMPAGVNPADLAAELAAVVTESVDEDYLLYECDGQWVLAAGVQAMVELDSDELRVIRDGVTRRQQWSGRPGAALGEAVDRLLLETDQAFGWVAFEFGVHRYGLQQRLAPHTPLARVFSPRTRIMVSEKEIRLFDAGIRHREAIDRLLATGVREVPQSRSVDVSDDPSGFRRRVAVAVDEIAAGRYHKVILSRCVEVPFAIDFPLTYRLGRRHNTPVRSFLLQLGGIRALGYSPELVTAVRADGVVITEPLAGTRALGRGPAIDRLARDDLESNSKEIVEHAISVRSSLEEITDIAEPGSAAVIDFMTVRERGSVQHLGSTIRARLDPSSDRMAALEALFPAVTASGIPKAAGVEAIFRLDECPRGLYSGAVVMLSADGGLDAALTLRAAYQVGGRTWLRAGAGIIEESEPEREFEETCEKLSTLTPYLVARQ
MenB inh = inhibitors of Mycobacterium tuberculosis MenB enzyme | MenB enzyme assay, absorbance read-out | inhibition, % (concentration not given with the values) | hit rate 0.43% among 100,000; in the data active = inhibition above about 21%, passing the limit was not always enough
AID504770 = E. coli YBA685 growth inhibition, screen for V. cholerae RctB inhibitors | hit rate 0.27% among 130,000 | z-score (no concentration beside the values) | E. coli YBA685 rctB-dependent plasmid, OD600 growth, 3 h; stronger effect = lower value | AID 504770; in the data active = z-score below about -2, passing the limit was not always enough
A number is an active result; ! = repeats disagree. Shown are actives, neighbours in structure and some others; about 1.4% of the full set was active somewhere.

How did CN(C)CCNC(=O)c1ccc(Br)s1 do in these assays?
Polio RdRp inh: 89; MbtI inh: inactive; MenB inh: inactive; AID504770: inactive

Results for O=C(O)CC(CP(c1ccccc1)c1ccccc1)C(=O)O (configuration not stated) ?
Polio RdRp inh: inactive; MbtI inh: inactive; MenB inh: inactive; AID504770: inactive

Results for CC1CN(C(=O)C2CCCN2S(=O)(=O)c2cccc3nsnc23)CC(C)O1 (configuration not stated) ?
Polio RdRp inh: inactive; MbtI inh: inactive; MenB inh: inactive; AID504770: inactive

What do the screens show for `CC(C)N(C(=O)CSc1n[nH]c(-c2cccs2)n1)C(C)C`?
Polio RdRp inh: inactive; MbtI inh: inactive; MenB inh: inactive; AID504770: -4

What do the screens show for `O=c1/c(=C\c2ccccc2)sc2nc3ccccc3n12`?
Polio RdRp inh: inactive; MbtI inh: inactive; AID504770: inactive

How did CCS(=O)(=O)N1CCN(S(=O)(=O)c2ccc(C)cc2)CC1 do in these assays?
Polio RdRp inh: inactive; MbtI inh: inactive; MenB inh: inactive; AID504770: inactive

What do the screens show for `CC1CCc2cc(F)cc3c(=O)c(C(=O)O)cn1c23` (configuration not stated)?
Polio RdRp inh: inactive; MbtI inh: inactive; MenB inh: inactive; AID504770: -3.35

What do the screens show for `Cc1ccc(S(=O)(=O)CC(=O)Nc2ccc(-c3nc4ccc(C)cc4s3)cc2)cc1`?
Polio RdRp inh: inactive; MbtI inh: inactive; MenB inh: inactive; AID504770: inactive

What do the screens show for `CCOc1ccccc1C(=O)OCC(=O)N1CCN(c2ccccc2)CC1`?
Polio RdRp inh: inactive; MbtI inh: inactive; MenB inh: inactive; AID504770: inactive

Results for Cc1sc2ncnc(OCc3ccc(C#N)cc3)c2c1C ?
Polio RdRp inh: inactive; MbtI inh: inactive; MenB inh: inactive; AID504770: inactive

Results for CCOC(=O)c1ccc(N=Cc2ccc(CC)cc2)cc1 ?
Polio RdRp inh: inactive; MenB inh: inactive; AID504770: inactive

What do the screens show for `CCC(C)CCCCC(=O)NC(CCN)C(=O)NC(C(=O)NC(CCN)C(=O)NC1CCNC(=O)C(C(C)O)NC(=O)C(CCN)NC(=O)C(CCN)NC(=O)C(CC(C)C)NC(=O)C(Cc2ccccc2)NC(=O)C(CCN)NC1=O)C(C)O` (configuration not stated)?
Polio RdRp inh: inactive; MbtI inh: inactive; MenB inh: inactive; AID504770: -5.2

How did O=C(N1CCOCC1)C(F)(F)C(F)(F)C(F)(F)F do in these assays?
Polio RdRp inh: inactive; MbtI inh: inactive; MenB inh: inactive; AID504770: inactive

Results for CCN1C(=O)/C(=c2\sc3nc(-c4ccccc4C)nn3c2=O)c2ccccc21 ?
Polio RdRp inh: inactive; MbtI inh: inactive; MenB inh: inactive; AID504770: inactive

Results for CCc1ccc(C2=CC(=O)C=CC2=O)cc1 ?
Polio RdRp inh: inactive; MbtI inh: inactive; MenB inh: inactive; AID504770: inactive

Results for CCN1CCN(CCCNC(=O)c2cc3c(=O)n(C)c4ccccc4c3s2)CC1 ?
Polio RdRp inh: 74.0

Results for CC(C)C(=O)Nc1cccc2nsnc12 ?
Polio RdRp inh: inactive; MenB inh: inactive; AID504770: inactive

Results for Cc1nn(CCC#N)c2c1P(=S)(N1c3ccccc3CC1C)/C(=C1\N(C)c3ccccc3C1(C)C)C=N2 (configuration not stated) ?
Polio RdRp inh: inactive; MbtI inh: 57.2; MenB inh: inactive; AID504770: inactive

Results for COC(=O)c1cc2c(ccn2-c2ccc(F)cc2)n1CC(=O)c1ccc(OC)cc1 ?
Polio RdRp inh: inactive; MbtI inh: inactive; MenB inh: inactive; AID504770: inactive

What do the screens show for `Cc1ccsc1C(N)=S`?
Polio RdRp inh: inactive; MbtI inh: inactive; MenB inh: inactive; AID504770: inactive

How did O=C(O)c1cnc2ccccn2c1=O do in these assays?
Polio RdRp inh: inactive; MbtI inh: inactive; MenB inh: 27; AID504770: inactive

What do the screens show for `COC(=O)C1=C(C)NC(C)=C(C(=O)OC)C1c1ccccc1`?
AID504770: inactive

What do the screens show for `O=c1[nH]c2ccccc2c(=O)n1/N=C/c1cc(Cl)cc(Cl)c1O`?
Polio RdRp inh: inactive; MbtI inh: inactive; MenB inh: inactive; AID504770: inactive

Results for Cc1ccc(/C=C2/C=CC(=O)O2)o1 ?
Polio RdRp inh: 81.0; MenB inh: inactive; AID504770: inactive

Results for O=c1/c(=C\c2ccncc2)sc2nc3ccccc3n12 ?
Polio RdRp inh: 63.0; MenB inh: inactive; AID504770: inactive

Results for O=C1NC(=O)C(=Cc2ccc(Sc3ccc(Cl)cc3)o2)C(=O)N1 ?
Polio RdRp inh: inactive; MbtI inh: 91.6; MenB inh: inactive; AID504770: inactive

How did O=C1NC(=O)N(c2ccccc2)C(=O)/C1=C/C=C/c1ccco1 do in these assays?
Polio RdRp inh: inactive; MbtI inh: 87.8; MenB inh: inactive; AID504770: inactive

Results for Nc1c(C(=O)NC2CCCCC2)sc(=S)n1-c1ccccc1 ?
Polio RdRp inh: inactive; MbtI inh: 55.5; MenB inh: inactive; AID504770: inactive
